Calls of active or inactive are those of the source.
Legend:
[1] = small molecules captured by biotinylated probe aFSTL3 – biochemical, small-molecule microarray, fluorescence 635/667, stem cell growth factor project, primary screen (AID 1064); conditions: higher = more signal;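 further: measures binding of the biotinylated anti-FSTL3 antibody to printed compounds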
[2] = binders from COS7 lysate, DM2A8 probe, primary screen, torsin A project, cell lysate, small-molecule microarray, fluorescence 635/667 (AID 1065); conditions: higher = more signal, COS7 lysate expressing mutant human TOR1A
[3] = small molecules captured by biotinylated probe aFGF2 – biochemical, small-molecule microarray, fluorescence 635/667, stem cell growth factor project, primary screen (AID 1067); conditions: higher = more signal;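 further: measures binding of biotinylated aFGF2 protein to printed compounds on slides; z-score merges feature fluorescence and signal-to-noise across triplicate slides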
[4] = small molecules captured by biotinylated probe aFGF10 – biochemical, small-molecule microarray, fluorescence 635/667, stem cell growth factor project, primary screen (AID 1071); conditions: higher = more signal;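 further: score merges 667 nm spot intensity and signal to noise from triplicate slides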
[5] = target: Neurogenic locus notch homolog protein 2 (Homo sapiens) (UniProt Q04721); test: small molecules binding Notch2 protein – biochemical, small-molecule microarray, 635 nm fluorescence, stem cell growth factors, primary screen (AID 1073); conditions: higher = more signal
[6] = target: Pro-neuregulin-1, membrane-bound isoform (Homo sapiens) (UniProt Q02297); test: small molecules binding neuregulin-1 protein – biochemical, small-molecule microarray, fluorescence 635/667, psychiatric disease protein project, primary screen (AID 1075); conditions: NRG1 binding, 635 nm fluorescence, higher = more signal;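 further: score combines 667 nm spot fluorescence with signal to noise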
[7] = test system: Neuregulin-1 EGF-like domain; test: small molecules binding NRG1 EGF domain – biochemical, small-molecule microarray, 635 nm fluorescence, primary screen (AID 1081); conditions: higher = more signal;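 further: binding of the protein to compounds printed on small-molecule microarray slides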
[8] = FRG1 expression reporter modulators in myotubes – cell-based, C2C12 myotubes, firefly/Renilla luciferase, luminescence, FRG1 inhibition for FSHD, primary screen (AID 1084); conditions: FRG1 promoter luciferase, higher = more signal, called active from +8 up or from −8 down
[9] = small molecules captured by biotinylated probe aFST – biochemical, small-molecule microarray, fluorescence 635/667, stem cell growth factor project, primary screen (AID 1086); conditions: higher = more signal;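 further: score merges 667 nm fluorescence with signal-to-noise of each printed compound spot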
[10] = binders of probe aHhip on microarray, primary screen, stem cell growth factor project, biochemical, small-molecule microarray, fluorescence 635/667 (AID 1087); conditions: higher = more signal;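 further: score merges spot fluorescence at 667nm with spot signal to noise ratio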

Pro-neuregulin-1, membrane-bound isoform (Homo sapiens), sequence (Q02297 whole entry, looked up, the tested form may be a part, canonical isoform): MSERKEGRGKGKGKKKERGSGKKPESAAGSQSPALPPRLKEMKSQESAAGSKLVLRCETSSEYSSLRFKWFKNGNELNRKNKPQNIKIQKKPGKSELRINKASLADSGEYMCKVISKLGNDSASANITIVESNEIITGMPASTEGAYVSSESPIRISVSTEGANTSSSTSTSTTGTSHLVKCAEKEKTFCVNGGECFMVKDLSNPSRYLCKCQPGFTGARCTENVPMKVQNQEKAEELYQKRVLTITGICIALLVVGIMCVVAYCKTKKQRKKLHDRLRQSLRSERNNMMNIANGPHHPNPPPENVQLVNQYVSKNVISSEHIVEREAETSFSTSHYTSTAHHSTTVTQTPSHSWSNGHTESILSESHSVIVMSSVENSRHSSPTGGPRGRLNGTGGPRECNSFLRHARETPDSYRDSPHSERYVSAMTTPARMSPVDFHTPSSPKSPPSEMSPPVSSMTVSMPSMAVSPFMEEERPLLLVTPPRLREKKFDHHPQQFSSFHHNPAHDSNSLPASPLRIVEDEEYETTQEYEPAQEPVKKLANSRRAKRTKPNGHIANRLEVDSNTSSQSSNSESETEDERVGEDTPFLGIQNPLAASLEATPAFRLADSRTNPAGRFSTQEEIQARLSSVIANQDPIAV
Neurogenic locus notch homolog protein 2 (Homo sapiens), sequence (Q04721 whole entry, looked up, canonical isoform): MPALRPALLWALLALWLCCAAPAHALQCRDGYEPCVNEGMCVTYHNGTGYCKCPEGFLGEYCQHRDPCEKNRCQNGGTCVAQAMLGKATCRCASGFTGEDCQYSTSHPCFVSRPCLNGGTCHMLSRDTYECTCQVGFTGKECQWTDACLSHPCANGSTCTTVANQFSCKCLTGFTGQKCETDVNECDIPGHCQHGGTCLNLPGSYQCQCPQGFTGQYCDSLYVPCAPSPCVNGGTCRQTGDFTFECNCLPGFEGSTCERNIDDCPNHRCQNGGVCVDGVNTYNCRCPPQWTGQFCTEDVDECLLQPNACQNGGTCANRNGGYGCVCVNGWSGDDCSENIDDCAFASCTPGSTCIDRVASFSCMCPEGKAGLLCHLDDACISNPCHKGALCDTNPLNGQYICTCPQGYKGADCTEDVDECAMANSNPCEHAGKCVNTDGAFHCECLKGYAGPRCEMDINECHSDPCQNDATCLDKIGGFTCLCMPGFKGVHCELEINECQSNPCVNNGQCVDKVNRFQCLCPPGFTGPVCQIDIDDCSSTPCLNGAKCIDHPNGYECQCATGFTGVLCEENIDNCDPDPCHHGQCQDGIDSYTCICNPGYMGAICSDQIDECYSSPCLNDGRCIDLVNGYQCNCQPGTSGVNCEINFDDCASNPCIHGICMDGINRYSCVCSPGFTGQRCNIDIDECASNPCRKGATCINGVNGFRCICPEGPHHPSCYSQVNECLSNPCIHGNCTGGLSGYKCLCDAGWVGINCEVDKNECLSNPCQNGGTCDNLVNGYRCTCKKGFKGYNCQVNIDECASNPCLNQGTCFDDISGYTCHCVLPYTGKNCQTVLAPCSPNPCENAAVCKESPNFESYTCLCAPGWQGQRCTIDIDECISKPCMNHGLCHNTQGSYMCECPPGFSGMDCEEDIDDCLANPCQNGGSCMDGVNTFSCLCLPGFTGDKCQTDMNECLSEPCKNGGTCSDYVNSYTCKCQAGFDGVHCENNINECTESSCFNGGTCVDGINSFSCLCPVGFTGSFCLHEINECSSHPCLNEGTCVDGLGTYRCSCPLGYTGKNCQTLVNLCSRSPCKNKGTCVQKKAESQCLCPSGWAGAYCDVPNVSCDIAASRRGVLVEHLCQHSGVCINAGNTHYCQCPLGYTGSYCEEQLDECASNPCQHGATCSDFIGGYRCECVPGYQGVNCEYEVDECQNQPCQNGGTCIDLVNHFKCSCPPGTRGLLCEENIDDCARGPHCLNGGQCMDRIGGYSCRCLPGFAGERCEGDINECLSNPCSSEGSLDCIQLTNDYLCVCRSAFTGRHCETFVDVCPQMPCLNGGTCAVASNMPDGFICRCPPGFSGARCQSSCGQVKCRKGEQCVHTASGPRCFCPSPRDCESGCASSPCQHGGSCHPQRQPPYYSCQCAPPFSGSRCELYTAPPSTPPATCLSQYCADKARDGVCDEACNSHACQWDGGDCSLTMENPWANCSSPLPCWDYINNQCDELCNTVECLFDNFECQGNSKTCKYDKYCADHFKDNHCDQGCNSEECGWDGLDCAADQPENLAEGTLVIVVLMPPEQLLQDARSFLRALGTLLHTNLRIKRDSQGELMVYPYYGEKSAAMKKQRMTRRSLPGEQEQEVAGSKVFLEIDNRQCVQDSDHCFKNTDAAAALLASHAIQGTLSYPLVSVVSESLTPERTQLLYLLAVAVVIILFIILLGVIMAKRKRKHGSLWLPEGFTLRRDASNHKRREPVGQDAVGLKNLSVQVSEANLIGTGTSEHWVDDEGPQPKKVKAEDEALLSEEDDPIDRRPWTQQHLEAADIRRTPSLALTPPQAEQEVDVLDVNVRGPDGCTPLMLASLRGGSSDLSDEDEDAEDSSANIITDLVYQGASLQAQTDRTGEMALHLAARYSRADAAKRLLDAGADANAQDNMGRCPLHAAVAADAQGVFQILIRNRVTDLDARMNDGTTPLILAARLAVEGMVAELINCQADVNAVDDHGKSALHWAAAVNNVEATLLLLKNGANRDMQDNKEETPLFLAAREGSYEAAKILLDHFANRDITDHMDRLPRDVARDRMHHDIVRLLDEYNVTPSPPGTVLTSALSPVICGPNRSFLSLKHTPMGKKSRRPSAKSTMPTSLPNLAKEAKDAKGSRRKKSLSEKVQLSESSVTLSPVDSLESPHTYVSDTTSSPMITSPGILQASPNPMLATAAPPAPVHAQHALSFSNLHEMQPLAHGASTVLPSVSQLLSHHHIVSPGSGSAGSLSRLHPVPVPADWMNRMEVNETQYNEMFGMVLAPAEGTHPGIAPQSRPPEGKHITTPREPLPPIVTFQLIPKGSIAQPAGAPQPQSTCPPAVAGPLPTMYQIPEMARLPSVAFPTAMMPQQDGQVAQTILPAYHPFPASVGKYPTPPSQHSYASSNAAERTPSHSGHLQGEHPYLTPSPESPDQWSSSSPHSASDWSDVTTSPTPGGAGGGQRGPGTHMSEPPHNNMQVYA

Row | Compound | composite z-score [1] | composite z-score [2] | composite z-score [3] | composite z-score [4] | composite z-score [5] | composite z-score [6] | composite z-score [7] | z-score [8] | composite z-score [9] | composite z-score [10]
1 | CCCNC(=O)[C@@]1(C)c2ccccc2C(=O)N(c2ccc(C)cn2)[C@H]1c1ccc(CO)cc1 | 0.294 | 0.0231 | -0.0692 | -0.281 | 0.0657 | 0.638 | 0.781 | 0.683 (inactive) | -0.215 | -0.219
2 | O=C1[C@H]2C=C(I)[C@H](C[C@@H]2OCCOCCO)[C@@]12CO2 | -0.444 | 0.97 | -0.0877 | 0.454 | 0.67 | -0.183 | 0.653 | 0.843 (inactive) | -0.192 | 0.0722
3 | COc1ccc(C#Cc2ccc3c(c2)[C@]2(C(=O)N3)[C@H](c3ccc(OCCO)cc3)N3[C@H](c4ccccc4)[C@H](c4ccccc4)OC(=O)[C@H]3[C@@H]2C(=O)NC[C@H](O)c2ccccc2)cc1 | -0.338 | 0.411 | -0.0276 | 0.422 | 1.16 | 1.55 | 1.13 | -0.164 (inactive) | 0.547 | -0.236
4 | CCOC(=O)C[C@H]1[C@H](OC(=O)c2cc3ccccc3oc2=O)[C@@H](NC(=O)CC(C)C)c2cc(OCCCO)ccc2N1C(=O)c1ccc2ccccc2n1 | -0.444 | 0.304 | -0.132 | 0.945 | 1.09 | 0.594 | 1.1 | 0.159 (inactive) | 0.252 | -0.199
5 | COc1cc(OC)c(C(O)C2C=CC3C(=O)N(Cc4ccccc4)C(=O)C3N2n2cnnc2)cc1Br (stereo not given) | -0.245 | 2.19 | -0.0131 | 0.919 | 0.36 | 1.32 | 1.12 | 0.569 (inactive) | 1.35 | -0.0645
6 | Cc1ccc(N2C(=O)c3ccccc3[C@@H](C(=O)NCCCN(C)C)[C@@H]2c2ccc(CO)cc2)nc1 | 1.36 | -0.538 | 0.111 | -0.533 | -0.854 | 1.02 | 1.44 | 0.298 (inactive) | 0.282 | -0.757
7 | COC(=O)[C@@]1(Cc2ccc(F)cc2)[C@H]2c3cc(C(=O)N4CCCC4)n(CCc4c[nH]c5ccccc45)c3C[C@H]2CN1C(=O)c1ccccc1 | 0.484 | 0.246 | 0.0869 | 0.439 | 1.62 | 2.06 | 1.22 | -2.21 (inactive) | 1.05 | 0.245
8 | COc1cc(NN2C(C(O)c3cc(OC)c(OC)c(OC)c3)C=CC3C(=O)N(C)C(=O)C32)cc(OC)c1OC (stereo not given) | -0.0324 | 0.427 | -0.0613 | 0.899 | 1.34 | 1.98 | 1.23 | 0.78 (inactive) | 0.572 | 0.12
9 | CC1=C2[C@@H](CCc3ccccc3)OB(O)C[C@@H]2[C@@H]2C(=O)N(Cc3ccccc3)C(=O)[C@@H]2C1 | -0.575 | -0.0096 | -0.155 | 0.0928 | 0.529 | 0.0808 | 1.02 | -0.0949 (inactive) | 0.0584 | -0.0618
10 | O=C1OCCC=C[C@H]2OC34C=CCN(Cn5nnc6ccccc65)C(=O)[C@H]3N(CCCO)C(=O)[C@@H]4C12 (stereo not given in full) | 0.32 | -0.173 | -0.116 | -0.169 | -1.3 | -0.763 | 0.437 | 0.0397 (inactive) | -0.601 | -0.236
11 | COC(=O)C/C=C/C[C@]1(O)C(=O)N(C)c2ccccc21 | -0.408 | 0.598 | -0.148 | -0.294 | 0.223 | -0.419 | 0.797 | -1.59 (inactive) | 0.164 | -0.0708
12 | CCCC[C@@H]1C[C@H]1[C@@H](NC(=O)c1cccs1)c1ccccc1C(F)(F)F | 0.015 | 0.871 | 0.326 | 0.256 | 0.803 | 1.8 | 1.1 | -0.0362 (inactive) | -0.517 | -0.115
13 | C#Cc1cc2ccccc2oc1=O | 0.985 | -0.109 | 0.153 | -0.232 | -1.81 | 0.785 | 1.29 | 1.35 (inactive) | -0.839 | -0.14
14 | COc1ccc([Si](C)(C)[C@@H]2[C@@H](CC(=O)N3CCC[C@H]3CO)O[C@]3(C(=O)N(Cc4cccc(N5C(=O)COc6ccccc65)c4)c4ccccc43)[C@H]2C)cc1 | -0.222 | 0.203 | -0.112 | 0.428 | -0.173 | 1.35 | 1.12 | -0.234 (inactive) | 0.824 | 0.103
15 | C=CCC(OC(C)=O)[C@@H]1[C@@H](N(Cc2ccc(-c3cccc(C(F)(F)F)c3)o2)C(=O)Cc2ccc(OC)cc2)c2cc(OCCCO)ccc2N1C(=O)c1ccc(-c2ccccc2)cc1 (stereo not given in full) | -0.124 | 0.004 | -0.0796 | 0.0554 | -0.57 | 0.168 | 0.0604 | -0.461 (inactive) | 0.214 | 0.382
16 | CC(CO)N1C(=O)[C@@H]2[C@H]3C(=O)OCC=C[C@H]3OC23C=CCN(Cn2nnc4ccccc42)C(=O)[C@@H]13 (stereo not given in full) | 0.12 | -0.699 | -0.207 | -0.729 | -1 | 1.88 | 0.694 | 0.246 (inactive) | -0.391 | -0.0994
17 | COC(=O)[C@@]1(Cc2ccc(F)cc2)[C@H]2c3cc(C(=O)N4CCCC4)n(Cc4ccc(C)c(F)c4F)c3C[C@H]2CN1C(=O)c1ccccc1 | 0.573 | -0.0621 | -0.0887 | -0.227 | 1.11 | 1.29 | 1.35 | 2.59 (inactive) | 0.409 | -0.0618

Row | Compound | composite z-score [1] | composite z-score [2] | composite z-score [3] | composite z-score [4] | composite z-score [5] | composite z-score [6] | composite z-score [7] | z-score [8] | composite z-score [9] | composite z-score [10]
18 | Cc1ccc(NN2C(C(O)c3c(F)cccc3Cl)C=CC3C(=O)N(C4CCCCC4)C(=O)C32)cc1 (stereo not given) | 1.14 | 0.44 | 0.0749 | 0.507 | 1.55 | 1.46 | 1.06 | 0.0701 (inactive) | 0.697 | -0.254
19 | Cc1ccc(F)cc1S(=O)(=O)N[C@@H]1CCN(Cc2ccc(Br)cc2)C1 | -0.414 | 0.673 | -0.23 | -0.207 | 0.414 | -0.107 | 0.035 | -2.08 (inactive) | 0.258 | -0.0994
20 | O=C(NCCN1CCOCC1)[C@@H]1c2ccccc2C(=O)N(Cc2ccccc2Cl)[C@H]1c1ccc(CO)cc1 | -0.138 | -0.483 | -0.15 | -0.758 | -0.922 | 0.923 | 1.32 | -2.41 (inactive) | 0.263 | -0.391
21 | C=CCOC(=O)[C@@]1(Cc2ccccc2)C[C@H]2CO[C@H](c3ccc(OC)cc3)N2C1=O | -0.442 | 0.366 | -0.12 | 0.252 | 0.0925 | -0.294 | 0.209 | -1.33 (inactive) | -0.135 | 0.0373
22 | COc1cc(NN2C(C(O)c3ccc(N(C)C)cc3)C=CC3C(=O)N(c4ccccc4)C(=O)C32)cc(OC)c1OC (stereo not given) | 0.817 | 0.0214 | 0.107 | 0.396 | 1.18 | 0.465 | 1.13 | 1.44 (inactive) | 0.588 | -0.0618
23 | CC(c1ccccc1)C(O)C1C=CC2C(=O)N(C)C(=O)C2N1Nc1ccccc1 (stereo not given) | 0.799 | -0.146 | 0.362 | 0.796 | 1.63 | 1.43 | 1.25 | 0.796 (inactive) | 0.814 | 0.0578
24 | COc1cc2c(cc1O)C(c1cccs1)N(Cc1cc3c(cc1Br)OCO3)CC2 (stereo not given) | -0.0508 | 0.58 | 0.0797 | 1.3 | 1.56 | 2.08 | 1.45 | 0.364 (inactive) | 1.23 | 0.0881
25 | C=CC[C@@H](OC(=O)Nc1ccc(OC)cc1)c1ccc(O)c(F)c1 | 0.93 | 0.141 | -0.141 | -0.97 | -1.43 | 0.952 | 1.13 | 6.36 (inactive) | -0.535 | -0.216
26 | COC(=O)[C@@]1(Cc2ccccc2)[C@H]2c3cc(C(=O)N(C)C)n(Cc4ccc(C)o4)c3C[C@H]2CN1C(=O)c1ccccc1 | 1.97 | 0.6 | 0.632 | 0.685 | 1.36 | 1.47 | 1.15 | 0.495 (inactive) | 1.91 | 0.414
27 | COC(=O)c1c(CC[C@@H](CO)NC(=O)N[C@@H](C)Cn2cc(-c3ccccn3)nn2)oc(C(C)=O)c1C(=O)OC | -0.291 | 0.334 | -0.076 | 0.384 | -0.127 | 1.66 | 1.29 | 0.224 (inactive) | -0.205 | -0.0237
28 | CCCCN1CC=CC23O[C@@H]4/C=C\CCC(C)OC(=O)C4[C@H]2C(=O)N(CCCO)[C@@H]3C1=O (stereo not given in full) | 0.35 | -0.913 | -0.195 | -0.317 | -0.962 | 1.93 | 1.1 | -0.313 (inactive) | -0.663 | -0.306
29 | OCCCC1=CC(c2ccc(CN3CCCC3)cc2)N(Cc2cc3c(cc2Br)OCO3)CC1 (stereo not given) | 0.492 | 0.52 | -0.135 | -0.373 | -0.108 | -0.384 | 0.748 | -0.0594 (inactive) | 0.47 | -0.0237
30 | Cc1ccc(S[C@]2(C(=O)NCCN3CCOCC3)CC(=O)N(Cc3ccccc3Cl)[C@@H]2c2ccc(CO)cc2I)cc1 | 0.75 | 1.78 | 0.0027 | -0.142 | -0.675 | 1.15 | 1.04 | -2.03 (inactive) | -0.387 | 0.302
31 | Cc1ccc(S[C@]2(C(=O)NCC(F)(F)F)CC(=O)N(Cc3cc(C(F)(F)F)cc(C(F)(F)F)c3)[C@@H]2c2ccc(CO)cc2)cc1 | -0.26 | -1.74 | -0.133 | -0.232 | -0.995 | 1.09 | -0.353 | 0.0697 (inactive) | -0.234 | -0.0994
32 | CC(C)N1C(=O)c2ccccc2[C@@H](C(=O)NCCN2CCOCC2)[C@@H]1c1ccc(CO)cc1 | 0.197 | -0.831 | -0.22 | -1.54 | -1.61 | 1.12 | 1.28 | -0.571 (inactive) | -0.727 | -0.284
33 | CCOC(=O)[C@@H]1CCCCN1C(=O)C(=O)OC | 0.0188 | 0.188 | -0.0593 | 0.453 | 0.0842 | -0.0734 | 0.33 | 0.148 (inactive) | 0.115 | -0.342
34 | CC(C)NC(=O)[C@@]1(C)c2ccccc2C(=O)N(Cc2ccc(OC(F)(F)F)cc2)[C@H]1c1ccc(CO)cc1 | 1.95 | -1.63 | -0.167 | -0.546 | -1.25 | 0.628 | 0.865 | -3.14 (inactive) | -0.55 | -0.28

— PubChem BioAssay
